In the library only some 2.5% were active in any assay of this set; here they are far more common.
G6PDH counter = L. mesenteroides G6PDH inhibitors, counter-screen for G6PDH-coupled screening assays, biochemical, Leuconostoc mesenteroides enzyme. AID 1020, 2008. glucose-6-phosphate dehydrogenase [Leuconostoc mesenteroides]. Purified L. mesenteroides G6PDH, diaphorase/resazurin coupled fluorescence, 45 min. inhibition, % at 5 µM. 0.12% of 200,000 active; in the data active = inhibition above about 50%
PHOSPHO1 inh = PubChem AID 1565; inhibition, % at 13.3 µM; 1.1% of 290,000 active; recombinant PHOSPHO1, absorbance phosphatase assay; in the data active = inhibition above about 60%
Target sequence (Q8TCT1 whole entry, looked up): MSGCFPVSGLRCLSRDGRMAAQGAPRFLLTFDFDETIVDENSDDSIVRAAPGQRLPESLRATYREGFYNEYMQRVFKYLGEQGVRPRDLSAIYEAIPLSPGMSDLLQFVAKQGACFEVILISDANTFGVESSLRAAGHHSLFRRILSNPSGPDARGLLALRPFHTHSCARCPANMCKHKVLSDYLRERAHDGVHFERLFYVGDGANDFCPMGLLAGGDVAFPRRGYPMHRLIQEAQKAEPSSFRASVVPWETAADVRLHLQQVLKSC
PfM18AAP inh-1 = PfM18AAP inhibitors, malaria aminopeptidase, primary screen, biochemical, QFRET, recombinant enzyme | AID 1822, 2009 | H-Glu-NHMec fluorogenic cleavage | inhibition, % at 7.35 µM | 1.2% of 290,000 active | M18 aspartyl aminopeptidase (Plasmodium falciparum 3D7);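 active = inhibition above the campaign mean inhibition over all tested compounds plus 3 SD, cut at about 28% in these data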
p97 inhibitor = inhibitors of human p97 ATPase, primary screen, biochemical; AID 1481, 2009; 0.42% of 220,000 active; Transitional endoplasmic reticulum ATPase (Homo sapiens), P55072; inhibition, % at 8 µM; recombinant p97 ATPase, Kinase-Glo ATP luminescence, 3 h; in the data active = inhibition above about 15%
HDAC3 inhib = HDAC3 deacetylase inhibitors, primary screen, biochemical, fluorescence, cell-free homogeneous. Histone deacetylase 3 (Homo sapiens), O15379. recombinant HDAC3, fluorogenic peptide/trypsin coupled. inhibition, % at 8.3 µM. 0.15% of 320,000 active. AID 2718, 2010; in the data active = inhibition above about 26%, passing the limit was not always enough
UBC9 SUMO inh = inhibitors of in vitro SUMOylation cascade, primary screen, biochemical, HTRF, uHTS; SUMO-conjugating enzyme UBC9 (Homo sapiens), P63279; HTRF SUMOylation assay, SAE1/SAE2 + UBC9; inhibition, % at 35 µM; 0.36% of 290,000 active; AID 2006, 2009; in the data active = inhibition above about 50%, passing the limit was not always enough
Target sequence (P63279 whole entry, looked up): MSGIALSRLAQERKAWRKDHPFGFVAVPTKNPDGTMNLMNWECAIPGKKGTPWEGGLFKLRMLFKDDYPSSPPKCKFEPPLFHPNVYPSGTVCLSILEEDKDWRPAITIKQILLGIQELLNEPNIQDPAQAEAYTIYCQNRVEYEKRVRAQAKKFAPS
PfM18AAP inh-2 = PfM18AAP inhibitors, malaria aminopeptidase, confirmation, biochemical, QFRET, recombinant enzyme, triplicate; shares compounds with PfM18AAP inh-1; AID 2170, 2009; inhibition, % at 7.35 µM; 28% of 2,400 active; H-Glu-NHMec fluorogenic cleavage;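 active = mean inhibition over replicate wells above the hit cutoff set for the earlier primary screen, cut at about 29% in these data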
CTSL1 confirm = cathepsin L1 inhibitors, retest, confirmation, counter-screen for PFM18AAP inhibitor project, biochemical, QFRET, triplicate | shares compounds with PfM18AAP inh-1 | purified cathepsin L1, Z-Leu-Arg-MCA fluorescence | inhibition, % at 5.96 µM | 2,400 tested, under 10 active | AID 2178, 2009;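 active = average inhibition across replicates above the hit cutoff set in the earlier primary screen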
Of the large screens only hits and unclear results are named; the others gave an inactive call (follow-up assays come after a bar, where shown).

NNc1nc(-c2ccccc2Cl)nc2ccccc12	PfM18AAP inh-1 45 (no result: G6PDH counter, p97 inhibitor) | PfM18AAP inh-2 inactive | CTSL1 confirm inactive
COc1ccc(N2C(=O)C(Cl)=C(N3CCOCC3)C2=O)cc1	PfM18AAP inh-1 33 (no result: G6PDH counter, p97 inhibitor) | PfM18AAP inh-2 inactive | CTSL1 confirm 25
COc1ccc(N2C(=O)/C(=C/N(C)C)NC2=S)cc1	PfM18AAP inh-1 80 | PfM18AAP inh-2 69 | CTSL1 confirm inactive
CN1CCC(N(C)C(=O)/C(C#N)=C/c2ccc(OC(F)F)cc2)CC1	none (no result: G6PDH counter, HDAC3 inhib)
COc1ccc(N2C(=O)/C(=C/c3cccnc3)NC2=S)cc1	none
CCN1CCN(C2=C(NS(=O)(=O)c3ccc(NC(C)=O)cc3)C(=O)c3ccccc3C2=O)CC1	none (no result: G6PDH counter, p97 inhibitor)
Cc1nn(C)c(-c2n[nH]c(=S)n2-c2ccccc2)c1Cl	PfM18AAP inh-1 32 | PfM18AAP inh-2 inactive | CTSL1 confirm inactive
CCOc1cc(/C=C2\C(=N)N3N=C(S(=O)(=O)CC)SC3=NC2=O)ccc1OC(=O)c1ccco1	none (no result: G6PDH counter, p97 inhibitor)
CCOC(=O)Cc1nnc(NC(=O)c2ncn[nH]2)s1	PfM18AAP inh-1 46 | PfM18AAP inh-2 inactive | CTSL1 confirm inactive
COc1cc(C(=O)N2CCN(C(=O)c3cc(-c4ccccc4)n[nH]3)CC2)cc(OC)c1OC	none (no result: G6PDH counter, p97 inhibitor)
OCCN(CCO)c1ncnc2c1sc1nc(N3CCOCC3)c3c(c12)CCCC3	none
COc1ccc(/C=N/Nc2ncnc3c2[nH]c2ccccc23)c(OC)c1OC	PfM18AAP inh-1 36 | PfM18AAP inh-2 inactive | CTSL1 confirm inactive
C=CCn1c(-c2ccncc2)n[nH]c1=S	none
CC1=C(C(=O)OC2CCCC(C)C2)C(c2ccccc2)NC(=O)N1 (centres undefined)	none (no result: G6PDH counter, p97 inhibitor)
O=C(NNc1ccc(-c2csnn2)cc1)c1ccccc1C(F)(F)F	PfM18AAP inh-1 40 (no result: G6PDH counter) | PfM18AAP inh-2 inactive | CTSL1 confirm inactive
Cc1[nH]n(-c2ccccc2)c(=O)c1C(c1ccccc1[N+](=O)[O-])C(C#N)C#N (centres undefined)	none (no result: G6PDH counter, p97 inhibitor)
CCN(CC)S(=O)(=O)c1ccc(N/N=C(\C)c2ccncc2)nc1	none (no result: G6PDH counter, p97 inhibitor)
CCC(C)(C(=O)NC1CCCCC1)N(CC1CCCO1)C(=O)CNC(=O)c1ccccc1 (centres undefined)	PfM18AAP inh-1 35 | PfM18AAP inh-2 inactive | CTSL1 confirm inactive
CCCCNC(=S)Nc1cccc2cnccc12	none
Cc1ccccc1CC(=O)N1CCCC(CNC(=O)c2ccc(F)cc2)C1 (centres undefined)	none (no result: G6PDH counter, p97 inhibitor)
COc1ccccc1N1CCN(C(=O)CCC(=O)Nc2nnc(CC(C)C)s2)CC1	none (no result: G6PDH counter, p97 inhibitor)
CCOC(=O)NN=C1CN(S(=O)(=O)c2ccc(C)cc2)C1	none (no result: G6PDH counter, p97 inhibitor)
O=c1c2ccccc2cnn1Cc1n[nH]c(=S)n1-c1ccccc1Cl	PfM18AAP inh-1 38 | PfM18AAP inh-2 inactive | CTSL1 confirm inactive
COc1cccc(OCC(=O)Nc2ccccc2C(=O)Nc2ccc(C(=O)O)cc2)c1	none (no result: G6PDH counter, p97 inhibitor)
Cc1ccc(-c2n[nH]c(=S)n2/N=C/c2ccc(C(=O)O)cc2)cc1	PfM18AAP inh-1 36 (no result: G6PDH counter, p97 inhibitor) | PfM18AAP inh-2 inactive | CTSL1 confirm inactive
COc1ccc(OC)c(CCNC(=O)Cn2sc3nc(C)cc(C)c3c2=O)c1	PfM18AAP inh-1 51 | PfM18AAP inh-2 inactive | CTSL1 confirm inactive
CCOC(=O)N1CCN(C(=O)CN(c2cccc(C(F)(F)F)c2)S(=O)(=O)c2ccccc2)CC1	PfM18AAP inh-1 37 | PfM18AAP inh-2 inactive | CTSL1 confirm inactive
Cc1onc(-c2c(Cl)cccc2Cl)c1NC(=O)NNc1ccccn1	PfM18AAP inh-1 40 (no result: G6PDH counter) | PfM18AAP inh-2 inactive | CTSL1 confirm inactive
O=C1/C(=C\c2ccccn2)SC(=S)N1c1ccc(S(=O)(=O)Nc2nccs2)cc1	PfM18AAP inh-1 36 (no result: G6PDH counter) | PfM18AAP inh-2 inactive | CTSL1 confirm inactive
Cn1c(=O)c(=O)n(C)c2cc(N3CCCCC3)c(NS(=O)(=O)c3ccc([N+](=O)[O-])cc3)cc21	none (no result: G6PDH counter, p97 inhibitor)
O=C(Nc1ncn[nH]1)c1ccc([N+](=O)[O-])cc1[N+](=O)[O-]	PfM18AAP inh-1 44 | PfM18AAP inh-2 34 | CTSL1 confirm inactive

High-throughput results: PubChem, several laboratories
